The whole screen tested about 220,000 compounds, of which about 800 (0.36%) were called active. The sample as a whole holds a higher share of actives than the screen did. A number with no mark means an inactive call. Cut-off read from the data, not from the text of the source: active = activation above about 33% (passing the limit was not always enough); inactive = the rest.

15 compounds from PubChem BioAssay AID1304 (The Scripps Research Institute Molecular Screening Center, 2008) can be followed below.

The target of the assay is Neuropeptide Y receptor type 1 (Homo sapiens) (UniProt P25929). As to the kind of experiment: NPY-Y1 receptor potentiators or agonists, primary screen, cell-based (AID 1304).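 Note: cells stimulated with NPY at EC10 then isoproterenol at EC100; 0% = low agonist plus stimulus and 100% = saturating agonist plus stimulus.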 As to conditions: NPY-Y1 expressing cells, potentiator/agonist activation; at 3.6 µM; stronger effect = higher value.
Sequence of Neuropeptide Y receptor type 1 (Homo sapiens) (P25929 whole entry, looked up): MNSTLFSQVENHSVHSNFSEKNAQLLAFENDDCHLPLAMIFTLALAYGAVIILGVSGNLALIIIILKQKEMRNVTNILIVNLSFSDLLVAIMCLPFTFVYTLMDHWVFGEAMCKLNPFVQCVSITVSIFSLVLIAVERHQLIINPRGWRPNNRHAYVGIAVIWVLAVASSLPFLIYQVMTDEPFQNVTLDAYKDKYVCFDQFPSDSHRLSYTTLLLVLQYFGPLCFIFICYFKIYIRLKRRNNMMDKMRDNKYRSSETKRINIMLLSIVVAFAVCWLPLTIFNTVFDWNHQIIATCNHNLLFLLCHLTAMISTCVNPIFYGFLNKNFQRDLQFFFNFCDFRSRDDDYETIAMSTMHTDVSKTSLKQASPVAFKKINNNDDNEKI
As to `Cc1nn(Cc2ccccc2Cl)c(Cl)c1C(=O)OC(C(=O)NC(N)=O)C(C)C` (stereo not given), the activation was 49.5% (active). To `Fc1ccc(C2N3CCCN23)cc1` (stereo not given) belongs -11.3%. To `CCOP(=O)(OCC)C(NC(=O)c1ccc(OC)cc1)C(Cl)(Cl)Cl` (stereo not given) belongs 4.01%; to `Cc1cccc(NC(=O)OC2CN3CCC2CC3)c1` (stereo not given), 11.8%; to `Cn1c(O)c(C(=Nc2ccc(F)cc2)c2ccccc2)c(=O)n(C)c1=O`, -6.6%.

For `CC1(C)Cc2c(C#N)c(N3CCNCC3)nc(-c3ccco3)c2CS1`, the activation is 59.2% (active).

Consider `CCOc1cccc(=NC2CCCCC2)c2c(C)[nH]c(C)c12`, for which the activation was 11.4%.

For `CNC(=O)Nc1ccc(C(O)(C(=O)OC)C(F)(F)F)cc1` (stereo not given), the activation was -6.66%. In the case of `CC(=O)Cc1ccc(OC(C)C)cc1` it was 8.4%. In the case of `CSC1=NP(=S)(SC)N(C)c2nc3n(c21)CCC3` (stereo not given) it was 42.8% (active); in that of `O=c1[nH]c(=O)n(Cc2ccccc2)c(O)c1/C=N/Nc1c(F)c(F)c(F)c(F)c1F`, -7.15%.

Turning to `C/C=C/CC1(CC)C(=O)NC(=S)NC1=O`, the activation is 11.2%.

With `CCC1(C)CC(CCNCc2ccc(N(C)C)cc2)(c2ccc(F)cc2)CCO1` (stereo not given), the activation is 16.3%. Consider `CSc1nc2ccc(C)cc2c(=O)n1-c1cccnc1`, for which the activation was 1.29%. To `CCN1CC2C3CCC(C)(O3)C2C1` (stereo not given) belongs 11.9%.
